Source: PubChem BioAssay
TDP1 cell noCPT = qHTS for Inhibitors of human tyrosyl-DNA phosphodiesterase 1 (TDP1): qHTS in cells in absence of CPT. DT40 Tdp1-/- hTDP1 cells, no CPT, ATP luminescence, 48 h. AID 686978, 2013. 420,000 tested, 15% active. Potency, µM (titrated, usually from 46.2 µM), inactives show at the top dose activity change, negative = growth inhibition, most hits filed as inhibitors; further: potency means the concentration at half of the fitted maximal effect; nearly all actives have a fitted effect of over 55% in size
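Seeded 400 DT40-hTDP1 cells/well (vehicle DMSO, no 20 nM CPT); pinned compounds; ≥48 hr at 37 °C; CellTiter-Glo luminescence as viability measure.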
IL-1B inflam inh = inflammasome signaling inhibition, IL-1 beta readout | THP-1 LPS/ATP IL-1B secretion, AlphaLISA, 16 h; active compounds read low | activity change, % at 57.5 µM | 360,000 tested, 4.7% active | AID 743279; in the data active means activity change below about -50%; inconclusive means mostly about -30% to -49%
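THP-1 cells pretreated 1 hr with compounds (up to 57.5 uM final), then stimulated with LPS (250 ng/mL final) plus ATP (1.25 mM final); secreted IL-1B measured by AlphaLISA after 16 hr, decreased signal indicating inhibition.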
HT1080 IDH1KD tx = toxicity to HT-1080 IDH1 knockdown cells (counter line) | HT-1080 IDH1 knockdown viability, ATP luminescence, 48 h | Potency, µM (doses to about 46.1 µM), without a hit: top-dose activity, negative = toxicity, usual class: cytotoxic | 360,000 tested, 2% active;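 further: potency means the concentration at half of the fitted maximal effect; 0% = DMSO wells and -100% = cell-free medium wells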
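HT-1080-IDH1KD cells (IDH1 knocked down), 750/well in RPMI with 5% FBS, treated with compound 48 h at 37 degrees C. Viability by CellTiter-Glo luminescence, normalised to DMSO and no-cell wells; concentration-response curves classed.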
HT1080-NT tox = kills 2HG-producing HT-1080-NT fibrosarcoma cells. HT-1080-NT fibrosarcoma viability, CellTiter-Glo ATP luminescence, 48 h. Potency, µM (top dose mostly 46.1 µM), without a hit: top-dose activity, negative = less viability, actives largely listed as cytotoxic. 360,000 tested, 1.6% active;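 further: NT is the 2HG producing partner of a matched IDH1 knockdown line; potency means the concentration at half of the fitted maximal effect; 0% = DMSO-treated cells and -100% = media-only wells without cells; nearly all actives have a fitted effect of over 55% in size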
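Luminescent CellTiter-Glo readout after 48 hours of compound exposure at 37 degrees C defined viability of HT-1080-NT cells. Activity was normalized to DMSO wells and cell-free media wells; concentration-response curves were fitted and assigned curve classes.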
DT40 TDP1 CPT = growth inhibition of DT40 Tdp1-/-;hTDP1 cells with camptothecin (screen for TDP1 inhibitors); AID 686979; Potency, µM (top dose mostly 46.2 µM), for the others: top-dose activity change, negative = growth inhibition, usual class: inhibitors; 420,000 tested, 12% active; chicken DT40 Tdp1-/-;hTDP1 cells + 20 nM CPT, ATP luminescence, 48 h; further: potency means the concentration at half of the fitted maximal effect; nearly all actives have a fitted effect of over 55% in size
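Chicken DT40 Tdp1-/- cells stably complemented with human TDP1 were seeded at 400 cells/well in medium containing 20 nM camptothecin, exposed to pin-transferred compounds, and grown at 37 °C for at least 48 hr. Viability was read as ATP luminescence.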
12-LOX inh = ALOX12 (human) lipoxygenase inhibition | purified 12hLO, xylenol orange hydroperoxide absorbance | P18054 | AID 1671190 | Potency, µM (doses to about 108 µM), for inactives: at the top dose activity change, negative = inhibition, actives largely listed as inhibitors | 580,000 tested, 1.1% active; further: potency means the concentration at half of the fitted maximal effect
Target sequence (P18054 whole entry, looked up): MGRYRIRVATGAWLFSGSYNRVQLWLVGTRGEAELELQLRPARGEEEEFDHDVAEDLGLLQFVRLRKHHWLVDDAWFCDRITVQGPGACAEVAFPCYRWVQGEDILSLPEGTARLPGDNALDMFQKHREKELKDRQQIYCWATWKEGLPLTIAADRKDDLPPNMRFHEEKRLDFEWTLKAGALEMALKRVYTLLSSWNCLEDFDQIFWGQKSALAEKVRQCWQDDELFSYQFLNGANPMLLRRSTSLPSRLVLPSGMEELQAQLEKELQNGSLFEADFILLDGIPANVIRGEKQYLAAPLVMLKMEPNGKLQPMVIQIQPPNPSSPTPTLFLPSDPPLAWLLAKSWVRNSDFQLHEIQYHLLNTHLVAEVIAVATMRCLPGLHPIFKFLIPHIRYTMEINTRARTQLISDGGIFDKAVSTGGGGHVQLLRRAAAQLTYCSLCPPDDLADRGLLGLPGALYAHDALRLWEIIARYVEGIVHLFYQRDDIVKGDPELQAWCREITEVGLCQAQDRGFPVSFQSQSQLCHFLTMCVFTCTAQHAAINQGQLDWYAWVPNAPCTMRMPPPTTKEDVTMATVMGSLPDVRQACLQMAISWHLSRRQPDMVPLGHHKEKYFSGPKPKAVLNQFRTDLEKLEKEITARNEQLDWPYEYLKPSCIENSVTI
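Hydroperoxide product was detected by ferrous iron/xylenol orange as the 573 to 405 nm absorbance ratio. Arachidonic acid at 40 uM (final) was turned over for 30 min at room temperature by 150 nM human 12hLO, pH 7.0 Hepes buffer, after 15 min compound preincubation.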
* = called active by the depositor; ? = inconclusive; . = no result given; [ ] = dose if it differs, or a comment. The entries come from a sample that favours hits as a whole. Unless noted, the call rests on the fitted dose curve; in most records, active means well fitted curve in the direction sought with a large enough effect; inconclusive means small, poorly fitted or top-dose-only effect, or another doubt; inactive means no such curve, though single readings can be large; an effect the other way counts as inactive or inconclusive. Unless noted, on the % scale 0 is the no-effect control and ±100 the full control effect.

SMILES	TDP1 cell noCPT	IL-1B inflam inh	HT1080 IDH1KD tx	HT1080-NT tox	DT40 TDP1 CPT	12-LOX inh
O=C(C=Cc1ccccc1O)c1ccccc1O	15µM*	-97*	18µM*	23µM*	?	-24%
O=C(NCC(=O)N1CCN(S(=O)(=O)c2ccccc2)CC1)NCc1ccccc1	.	.	.	.	.	17%
Cc1ccccc1-n1c(C)nnc1SCC(=O)Nc1c(C#N)c(C)c(C)n1Cc1ccccc1	.	.	.	.	.	1%
CCn1cnc2c1c(=O)n(CC(=O)NCC(c1ccccc1)N(C)C)c(=O)n2Cc1ccccc1 (stereo not given)	.	.	.	.	.	20%
Cc1c(-c2nsc(NC(=O)c3cccs3)n2)nnn1-c1ccc(Cl)cc1	?	.	.	.	?	-25%
CS(=O)(=O)N1CCCN(Cc2cccc(C#N)c2)CCNC(=O)CC1c1ccccc1 (stereo not given)	.	.	.	.	.	-5%
Cc1ccccc1CNc1ncnc2cc(Cl)ccc12	?	53	?	?	-6%	1%
CC(C)(C)OC(=O)N1CCC(c2c(C(=O)NCCN3CCC(Cc4ccccc4)CC3)cnn2-c2cccc(Cl)c2)CC1	3.7µM*	.	.	.	5.8µM*	?
CCOc1ccccc1CN1CCC2(CC1)Cc1ccccc1CNC2=O	.	.	.	.	.	7%[6.33 µM]
CC(C(=O)N1CCc2ccccc21)N1CCN(S(=O)(=O)c2ccc3c(c2)OCCCO3)CC1 (stereo not given)	?	-29	-6%	-3%	?	4%
CCOc1ccccc1CNC(=O)Cn1cc2c(n1)-c1c(oc(C(=O)N3CCCC3)c1C)CC2	13µM*	.	.	.	13µM*	-38%
Cc1ccc(-n2ncc(C(=O)NCCN3CCN(C)CC3)c2C2CCN(C(=O)OC(C)(C)C)CC2)cc1C	?	.	.	.	?	-15%
CN1CCN(c2nc(-c3ccc(Cl)s3)cs2)CC1	?	-16	1%	1%	2%	8.9µM*
O=c1[nH]c2ccccc2nc1NCc1ccccc1	-17%	-24	-15%	-5%	9%	13%
COCC(=O)N1CCC2CC1c1c(-c3ccc(C(F)(F)F)cc3)cccc12 (stereo not given)	?	4	0%	-4%	23µM*	1%
Cc1cc(C)c(CNC(=O)c2cc(-c3ccccc3C)cc3c2OCCN3C)c(=O)[nH]1	.	.	.	.	.	112µM*
COc1ccc(Cl)cc1NC(=O)C1CCCN(c2ncnc3onc(C)c23)C1 (stereo not given)	23µM*	.	.	.	18µM*	-3%
COc1cccc(CN(C)C2CCCc3ccccc32)c1 (stereo not given)	.	.	.	.	.	51%[176 µM]
COc1cc(C(=O)Sc2ccc(Cl)cc2)cc(OC)c1OC	12µM*	?	?	?	13µM*	0%
O=C(NNc1nc(-c2ccccc2)cs1)c1ccc(F)cc1	1%	-13	9%	?	5%	-6%
COc1cccc(CNC(=O)c2cccc(S(=O)(=O)N3CCN(C)CC3)c2)c1	-1%	20	-8%	-2%	-11%	40µM*
CC(C)(C)c1ccc(CN(Cc2ccco2)Cc2nnnn2C2CCCC2)cc1	15µM*	-8	?	-2%	21µM*	-29%
COc1ccc(OC)c(CNC(=O)c2c(C)oc3ncn(CC(C)C)c(=O)c23)c1	16µM*	.	.	.	?	?
CCOC(=O)c1c(C)n(C)c2ccc(OCC(O)CN3CCN(C)CC3)cc12 (stereo not given)	-10%	-20	-2%	9%	-4%	0%
O=[N+]([O-])c1ccc(C(=S)N2CCN(c3ccc(F)cc3)CC2)cc1	?	?	-2%	1%	?	50µM*
SMILES	TDP1 cell noCPT	IL-1B inflam inh	HT1080 IDH1KD tx	HT1080-NT tox	DT40 TDP1 CPT	12-LOX inh
CC(C)(C)CCN1CC(Oc2cccc(C(=O)N3CCCC3)c2)C1	.	.	.	.	.	23%
CCOc1ccc(NC(=O)c2ccc3nc(C(C)C)oc3c2)cc1	16µM*	.	.	.	21µM*	-25%
COc1cccc(Nc2nc(-c3sc(N)nc3C)cs2)c1	?	0	24%	-5%	23µM*	?
CCN1CCN(c2ccc(S(=O)(=O)N3CCCCC3)cc2NC(=O)COc2ccc(F)cc2Cl)CC1	?	?	18µM*	21µM*	21µM*	?
Cc1ccc(CNc2ncnc3cc(Cl)ccc23)cc1	18µM*	1	23µM*	?	26µM*	-18%
COCCSc1ccccc1C(=O)Nc1ccc2c(c1)OCO2	-13%	7	0%	0%	4%	-16%
NC1=NC2=C(CCCC2)C2(CCCCC2)S1	?	-65*	?	?	?	-9%
Cc1c(Cc2ccccc2)sc(/N=C/c2ccc3ccccc3c2)c1C(N)=O	0.82µM*	44	2.9µM*	2.9µM*	0.73µM*	.
O=C(C1CCC(CNS(=O)(=O)c2ccc(Br)s2)CC1)N1CCN(c2ccccc2)CC1 (stereo not given)	?	.	.	.	4.6µM*	?
O=C(CCC[C@@H]1[C@H]2CCCN3CCC[C@@H](CN1C(=O)C1(c4ccccc4)CC1)[C@@H]23)NCC1CC1	.	.	.	.	.	-2%
Cc1cc(C(=O)Cn2cc(C(F)(F)F)ccc2=O)c(C)n1-c1ccccc1	?	-20	-7%	-11%	?	-28%
COC(=O)c1ccc(CNC(=O)COC(=O)c2cc3ccccc3[nH]2)cc1	.	.	.	.	.	1%
COC[C@@H]1CN(C(=O)c2cc(C)nn2C)C[C@H]1c1ccncc1	.	.	.	.	.	22%
COC(=O)c1ccc2[nH]c3cccc(/C(=C/c4ccccc4)c4ccccc4)c3c2c1	?	-58*	?	?	?	-28%
O=C(Nc1ccc2oc(-c3ccncc3)nc2c1)c1ccc2ccccc2c1	.	.	.	.	.	-25%
